Experimental data from PubChem BioAssay (Tox21).
Values without a mark were called inactive. Inconclusive results are not listed. A call without a number means that no potency is given here. The source made the active and inactive calls. Unless noted, calls come from the whole dose curve; as a rule, active = well fitted curve in the direction sought with a large enough effect in the repeat runs; inconclusive = weak or mixed curves; inactive = no such curve, though single readings can be large; an effect the other way counts as inactive or inconclusive.

Tests used:
[1] = target: Thyrotropin-releasing hormone receptor (Homo sapiens) (UniProt P34981); assay: qHTS assay to identify small molecule agonists of the thyrotropin-releasing hormone receptor (TRHR) signaling pathway (AID 1346891; calls by dose curve;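 note: HEK293 cells expressing TRHR with calcium dye readout; series mostly up to about 58 µM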)
Thyrotropin-releasing hormone receptor (Homo sapiens), sequence (P34981 whole entry, looked up): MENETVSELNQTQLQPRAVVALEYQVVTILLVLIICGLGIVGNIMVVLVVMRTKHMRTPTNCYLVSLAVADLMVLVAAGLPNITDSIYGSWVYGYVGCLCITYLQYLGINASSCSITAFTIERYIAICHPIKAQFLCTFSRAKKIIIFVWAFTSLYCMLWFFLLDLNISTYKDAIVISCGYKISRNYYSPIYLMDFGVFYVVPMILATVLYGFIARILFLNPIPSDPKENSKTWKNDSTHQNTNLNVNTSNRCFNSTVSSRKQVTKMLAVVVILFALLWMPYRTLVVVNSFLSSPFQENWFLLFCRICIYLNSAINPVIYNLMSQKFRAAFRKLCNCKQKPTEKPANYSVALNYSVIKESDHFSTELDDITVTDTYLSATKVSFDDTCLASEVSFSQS
Procedure, shortened: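 Overnight-plated (18 h, 37 °C, 5% CO2) TRHR-Hek293 cells; 2 h calcium dye at 37 °C; compound in DMSO; 3-min kinetic fluorescence read.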

[2] = Human pregnane X receptor (PXR) small molecule agonists, qHTS cell viability counter screen (AID 1346977); note: nearly all actives have a fitted effect of over 50% in size
Procedure, shortened: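 After a 5hr pre-incubation, PXR-Luc HepG2 cells received compounds plus positive control in DMSO and were kept 24hr at 37C. Cell viability was quantified by fluorescence from CellTiter-Fluor added for the final hour.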

[3] = Caspase-3/7 induction in HepG2 cells by small molecules, qHTS assay (AID 1346978); note: nearly all actives have a fitted effect of over 15% in size
Procedure, shortened: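 Caspase-3/7 induction was measured by Caspase-Glo 3/7 luminescence (30 min, room temperature) after a 17 hr compound exposure of wild-type HepG2 cells seeded at 2,000 per well and pre-incubated 5 hr.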

[4] = Caspase-3/7 induction in CHO-K1 cells by small molecules, qHTS cell viability counter screen (AID 1346979); note: nearly all actives have a fitted effect of over 35% in size
Procedure, shortened: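 Multiplexed with Caspase-Glo 3/7 in CHO-K1 cells, this counter screen added CellTiter-Fluor after 16hr of compound exposure and recorded fluorescence 1hr later.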

[5] = Caspase-3/7 induction in CHO-K1 cells by small molecules, qHTS assay (AID 1346980); note: nearly all actives have a fitted effect of over 15% in size
Procedure, shortened: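 Luminescent Caspase-Glo 3/7 read (30min, room temperature) quantified apoptosis induction. Cells were wild-type CHO-K1, treated with compound for 17hr at 37 C and 5% CO2.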

[6] = Caspase-3/7 induction in HepG2 cells by small molecules, qHTS cell viability counter screen (AID 1346981); note: series mostly up to about 92 µM; nearly all actives have a fitted effect of over 30% in size
Procedure, shortened: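 In this quantitative HTS counter screen, compounds delivered in DMSO were left on unmodified HepG2 cells for 16 hr at 37 C. Viability was then determined fluorometrically with CellTiter-Fluor, in parallel with caspase-3/7 induction in the same wells.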

[7] = target: Nuclear receptor subfamily 1 group I member 2 (Homo sapiens) (UniProt O75469); assay: Human pregnane X receptor (PXR) small molecule agonists, qHTS assay (AID 1346982); note: nearly all actives have a fitted effect of over 35% in size
Nuclear receptor subfamily 1 group I member 2 (Homo sapiens), sequence (O75469 whole entry, looked up): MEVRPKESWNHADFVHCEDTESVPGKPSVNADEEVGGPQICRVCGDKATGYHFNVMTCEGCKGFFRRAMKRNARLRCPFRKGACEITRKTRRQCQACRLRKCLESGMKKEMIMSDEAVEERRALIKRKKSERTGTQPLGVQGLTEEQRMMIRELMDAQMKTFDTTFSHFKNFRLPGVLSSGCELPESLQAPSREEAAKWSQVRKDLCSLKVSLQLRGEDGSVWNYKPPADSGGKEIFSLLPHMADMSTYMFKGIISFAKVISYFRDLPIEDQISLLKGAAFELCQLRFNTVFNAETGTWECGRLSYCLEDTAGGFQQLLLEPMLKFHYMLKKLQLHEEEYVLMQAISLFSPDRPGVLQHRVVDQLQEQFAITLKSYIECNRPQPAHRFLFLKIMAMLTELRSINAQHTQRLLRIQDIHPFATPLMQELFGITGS
Procedure, shortened: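 Reporter HepG2 cells expressing PXR-Luc are cultured in charcoal-stripped FBS (5%), treated with compounds for 24 hr at 37 C, and assayed by ONE-Glo luminescence after 30 min at room temperature.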

[8] = target: Nuclear receptor subfamily 1 group I member 2 (Rattus norvegicus) (UniProt Q9R1A7); assay: Rat pregnane X receptor (rPXR) activation by small molecules, qHTS assay (AID 1346983); conditions: rPXR luciferase reporter cells, One-Glo luminescence, 24 h; max activation: active compounds read high; note: nearly all actives have a fitted effect of over 20% in size
Nuclear receptor subfamily 1 group I member 2 (Rattus norvegicus), sequence (Q9R1A7 whole entry, looked up): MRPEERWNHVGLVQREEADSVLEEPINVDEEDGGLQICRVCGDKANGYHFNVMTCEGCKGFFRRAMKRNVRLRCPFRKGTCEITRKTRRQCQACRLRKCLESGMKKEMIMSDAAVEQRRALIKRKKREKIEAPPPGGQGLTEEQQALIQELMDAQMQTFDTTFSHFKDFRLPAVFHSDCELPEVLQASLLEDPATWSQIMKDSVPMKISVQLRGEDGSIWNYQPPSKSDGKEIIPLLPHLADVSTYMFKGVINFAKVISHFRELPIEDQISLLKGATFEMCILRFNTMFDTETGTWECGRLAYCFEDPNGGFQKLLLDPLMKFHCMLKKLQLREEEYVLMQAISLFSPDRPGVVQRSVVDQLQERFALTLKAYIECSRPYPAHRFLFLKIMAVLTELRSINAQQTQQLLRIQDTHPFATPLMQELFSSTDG
Procedure, shortened: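 Luminescent readout (One-Glo luciferase, 30 min room temperature) followed 24 hr compound treatment at 37 C of rPXR cells plated 2,000 per well and preincubated 5hr; qHTS format with compounds delivered in DMSO.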

[9] = target: Nuclear receptor subfamily 1 group I member 2 (Homo sapiens) (UniProt O75469); assay: CYP3A4 induction through human pregnane X receptor (PXR) by small molecules, qHTS assay (AID 1346984); note: nearly all actives have a fitted effect of over 40% in size; note: potency is the fitted concentration of half-maximal effect
Procedure, shortened: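 Induction measured in HepG2-based DPX-2 cells co-expressing human PXR and a CYP3A4 promoter-driven luciferase. After a 24-hour compound exposure, cells received CYP3A4 luciferin substrate at 3uM final for 3 hours, and light output was then recorded.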

[10] = target: Cytochrome P450 2C19 (Homo sapiens) (UniProt P33261); assay: Cytochrome P450 Family 2 Subfamily C Member 19 (CYP2C19) small molecule antagonists: luciferase reporter qHTS assay (AID 1671197); note: nearly all actives have a fitted effect of over 65% in size; note: potency is the fitted concentration of half-maximal effect
Cytochrome P450 2C19 (Homo sapiens), sequence (P33261 whole entry, looked up): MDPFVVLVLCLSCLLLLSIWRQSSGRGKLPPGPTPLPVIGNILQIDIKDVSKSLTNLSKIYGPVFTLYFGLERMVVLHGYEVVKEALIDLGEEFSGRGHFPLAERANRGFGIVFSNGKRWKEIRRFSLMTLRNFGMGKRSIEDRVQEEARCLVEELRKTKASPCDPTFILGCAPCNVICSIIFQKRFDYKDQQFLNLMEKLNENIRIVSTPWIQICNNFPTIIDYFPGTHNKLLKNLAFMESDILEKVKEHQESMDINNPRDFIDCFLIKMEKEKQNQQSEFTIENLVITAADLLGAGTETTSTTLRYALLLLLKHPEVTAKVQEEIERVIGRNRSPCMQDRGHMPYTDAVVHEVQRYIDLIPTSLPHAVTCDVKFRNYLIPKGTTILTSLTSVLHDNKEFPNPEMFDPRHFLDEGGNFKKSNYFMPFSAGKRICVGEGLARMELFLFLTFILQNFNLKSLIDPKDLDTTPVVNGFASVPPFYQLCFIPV
Procedure, shortened: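 First, compounds are pinned into enzyme-substrate mix and held 10 min at room temperature. Second, NADPH regeneration solution is added and plates incubate 1 h at 37C. Third, detection reagent is added and luminescence read after 20 min.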

[11] = target: Cytochrome P450 2C9 (Homo sapiens) (UniProt P11712); assay: Cytochrome P450 Family 2 Subfamily C Member 9 (CYP2C9) small molecule antagonists: luciferase reporter qHTS assay (AID 1671198); note: nearly all actives have a fitted effect of over 50% in size; note: potency is the fitted concentration of half-maximal effect
Cytochrome P450 2C9 (Homo sapiens), sequence (P11712 whole entry, looked up): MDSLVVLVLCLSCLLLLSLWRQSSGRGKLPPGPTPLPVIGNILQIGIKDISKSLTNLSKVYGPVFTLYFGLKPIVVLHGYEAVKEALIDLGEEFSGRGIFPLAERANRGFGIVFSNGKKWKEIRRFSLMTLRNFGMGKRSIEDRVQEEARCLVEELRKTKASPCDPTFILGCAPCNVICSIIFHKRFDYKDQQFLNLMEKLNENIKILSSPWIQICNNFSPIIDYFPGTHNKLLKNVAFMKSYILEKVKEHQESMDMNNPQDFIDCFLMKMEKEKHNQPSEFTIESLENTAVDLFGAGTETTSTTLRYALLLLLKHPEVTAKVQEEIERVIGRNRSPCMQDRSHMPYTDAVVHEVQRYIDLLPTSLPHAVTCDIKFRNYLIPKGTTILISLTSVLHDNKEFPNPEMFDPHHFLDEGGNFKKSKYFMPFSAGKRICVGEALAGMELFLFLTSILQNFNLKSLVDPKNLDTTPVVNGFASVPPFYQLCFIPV
Procedure, shortened: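 Enzyme-substrate mix preincubated with compound 10 min at room temperature; reaction started with NADPH regeneration solution, 1 h 37C. Luminescent luciferin product read after 20 min detection reagent.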

[12] = target: Voltage-gated inwardly rectifying potassium channel KCNH2 (Homo sapiens) (UniProt Q12809); assay: Human Ether-a-go-go-Related Gene (hERG) channel small molecule antagonists: fluorescence cell-based qHTS assay (AID 1671200);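 note: hERG-expressing U2OS cells given a thallium stimulus after FluxOR II dye loading; series mostly up to about 77 µM; nearly all actives have a fitted effect of over 50% in size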
Voltage-gated inwardly rectifying potassium channel KCNH2 (Homo sapiens), sequence (Q12809 whole entry, looked up): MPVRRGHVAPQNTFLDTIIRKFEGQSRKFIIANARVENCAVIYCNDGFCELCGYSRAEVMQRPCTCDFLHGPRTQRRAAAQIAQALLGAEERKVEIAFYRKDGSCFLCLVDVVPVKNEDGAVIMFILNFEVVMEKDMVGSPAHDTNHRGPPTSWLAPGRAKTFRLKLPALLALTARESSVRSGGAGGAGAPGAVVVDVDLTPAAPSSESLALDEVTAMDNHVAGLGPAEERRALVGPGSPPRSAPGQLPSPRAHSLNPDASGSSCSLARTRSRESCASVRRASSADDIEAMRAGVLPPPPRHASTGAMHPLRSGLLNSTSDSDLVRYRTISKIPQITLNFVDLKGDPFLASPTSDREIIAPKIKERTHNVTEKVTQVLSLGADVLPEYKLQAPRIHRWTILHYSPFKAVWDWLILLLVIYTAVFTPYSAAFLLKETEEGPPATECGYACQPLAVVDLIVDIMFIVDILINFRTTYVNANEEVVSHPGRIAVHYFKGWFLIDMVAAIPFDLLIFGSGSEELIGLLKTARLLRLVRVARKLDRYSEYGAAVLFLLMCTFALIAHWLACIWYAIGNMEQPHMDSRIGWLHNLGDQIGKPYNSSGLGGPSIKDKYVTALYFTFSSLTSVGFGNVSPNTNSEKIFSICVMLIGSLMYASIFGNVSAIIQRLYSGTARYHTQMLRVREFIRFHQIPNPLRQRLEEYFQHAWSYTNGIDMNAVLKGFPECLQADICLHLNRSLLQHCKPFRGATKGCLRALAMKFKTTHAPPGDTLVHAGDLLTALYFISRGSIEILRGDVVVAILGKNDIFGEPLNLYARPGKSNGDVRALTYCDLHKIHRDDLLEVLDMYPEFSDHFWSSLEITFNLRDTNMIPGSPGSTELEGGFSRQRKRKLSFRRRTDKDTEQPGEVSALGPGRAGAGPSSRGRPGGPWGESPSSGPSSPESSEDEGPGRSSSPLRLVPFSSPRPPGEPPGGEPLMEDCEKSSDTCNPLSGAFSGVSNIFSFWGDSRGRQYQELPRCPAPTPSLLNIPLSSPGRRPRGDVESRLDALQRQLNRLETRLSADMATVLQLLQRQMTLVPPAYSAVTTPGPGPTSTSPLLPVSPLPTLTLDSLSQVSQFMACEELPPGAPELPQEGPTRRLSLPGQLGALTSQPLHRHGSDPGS
Procedure, shortened: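 Cell line hERG-U2OS; dye FluxOR II, 1 h RT dark; Tl+ stimulus; ex 480/em 540 nm, read each second for 2 min.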

[13] = target: Cytochrome P450 2D6 (Homo sapiens) (UniProt P10635); assay: Cytochrome P450 Family 2 Subfamily D Member 6 (CYP2D6) small molecule antagonists: luciferase reporter qHTS assay (AID 1671196); note: nearly all actives have a fitted effect of over 50% in size; note: potency is the fitted concentration of half-maximal effect
Cytochrome P450 2D6 (Homo sapiens), sequence (P10635 whole entry, looked up): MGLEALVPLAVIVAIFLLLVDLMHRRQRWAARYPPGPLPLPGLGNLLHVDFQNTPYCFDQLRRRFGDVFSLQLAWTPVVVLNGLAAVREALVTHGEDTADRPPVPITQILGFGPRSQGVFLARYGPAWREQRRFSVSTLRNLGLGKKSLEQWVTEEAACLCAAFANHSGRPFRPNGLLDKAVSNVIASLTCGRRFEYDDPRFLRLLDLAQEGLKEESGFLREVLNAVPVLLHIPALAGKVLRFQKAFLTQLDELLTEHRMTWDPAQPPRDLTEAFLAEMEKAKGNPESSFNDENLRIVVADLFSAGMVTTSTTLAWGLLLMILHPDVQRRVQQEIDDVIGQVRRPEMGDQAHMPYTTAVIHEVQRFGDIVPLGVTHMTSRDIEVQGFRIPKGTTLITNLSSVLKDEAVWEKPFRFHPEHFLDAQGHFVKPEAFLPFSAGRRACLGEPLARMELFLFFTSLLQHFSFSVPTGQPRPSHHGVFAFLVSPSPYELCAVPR
Procedure, shortened: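 Test chemicals meet CYP2D6 plus proluciferin substrate (10 min, RT); NADPH regenerating solution then drives turnover for 1 h. Detection reagent halts the reaction; luminescence measured after 20 min.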

[14] = target: Cytochrome P450 1A2 (Homo sapiens) (UniProt P05177); assay: Cytochrome P450 Family 1 Subfamily A Member 2 (CYP1A2) small molecule antagonists: luciferase reporter qHTS assay (AID 1671199)
Cytochrome P450 1A2 (Homo sapiens), sequence (P05177 whole entry, looked up): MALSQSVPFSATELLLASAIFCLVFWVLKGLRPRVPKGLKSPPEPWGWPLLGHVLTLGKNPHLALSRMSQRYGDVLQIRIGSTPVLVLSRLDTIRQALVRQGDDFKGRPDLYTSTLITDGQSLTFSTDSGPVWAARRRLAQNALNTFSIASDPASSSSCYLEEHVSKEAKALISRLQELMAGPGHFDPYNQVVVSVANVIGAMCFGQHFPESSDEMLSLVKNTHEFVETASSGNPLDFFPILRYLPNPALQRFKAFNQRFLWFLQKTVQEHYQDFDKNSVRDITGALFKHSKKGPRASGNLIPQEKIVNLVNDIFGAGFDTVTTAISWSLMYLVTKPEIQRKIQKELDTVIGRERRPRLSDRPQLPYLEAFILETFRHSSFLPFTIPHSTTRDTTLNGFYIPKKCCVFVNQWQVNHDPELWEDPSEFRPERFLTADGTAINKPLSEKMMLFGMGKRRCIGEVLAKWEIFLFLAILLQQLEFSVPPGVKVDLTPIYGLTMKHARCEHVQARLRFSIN
Procedure, shortened: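 Steps: enzyme-substrate mix dispensed; test compounds and furafylline control pinned in; 10 min room temperature; NADPH regeneration solution added, 1 h; reaction stopped with luciferin detection reagent; luminescence read after 20 min.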

[15] = target: Cytochrome P450 3A4 (Homo sapiens) (UniProt P08684); assay: Cytochrome P450 Family 3 Subfamily A Member 4 (CYP3A4) small molecule antagonists: luciferase reporter qHTS assay (AID 1671201); note: nearly all actives have a fitted effect of over 50% in size; note: potency is the fitted concentration of half-maximal effect
Cytochrome P450 3A4 (Homo sapiens), sequence (P08684 whole entry, looked up): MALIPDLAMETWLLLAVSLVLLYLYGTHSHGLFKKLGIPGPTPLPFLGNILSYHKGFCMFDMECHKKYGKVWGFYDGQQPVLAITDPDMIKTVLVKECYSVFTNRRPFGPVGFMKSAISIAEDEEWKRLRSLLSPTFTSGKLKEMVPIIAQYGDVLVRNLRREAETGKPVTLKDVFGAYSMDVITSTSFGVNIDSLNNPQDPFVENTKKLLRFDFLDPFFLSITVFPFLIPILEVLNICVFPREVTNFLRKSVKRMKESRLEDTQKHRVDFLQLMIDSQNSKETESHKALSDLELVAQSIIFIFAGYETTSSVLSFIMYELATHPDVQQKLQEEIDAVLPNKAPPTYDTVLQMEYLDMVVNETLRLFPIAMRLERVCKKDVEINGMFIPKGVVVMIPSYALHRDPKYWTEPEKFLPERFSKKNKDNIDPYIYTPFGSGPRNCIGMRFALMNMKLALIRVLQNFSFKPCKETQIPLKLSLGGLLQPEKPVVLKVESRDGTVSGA
Procedure, shortened: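 Room-temperature assay throughout: 10 min compound–enzyme/substrate preincubation, 1 h reaction after NADPH regeneration solution, 20 min detection. Luciferin formed from proluciferin substrate is quantified by luminescence.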

[16] = target: Nuclear receptor subfamily 1 group I member 2 (Homo sapiens) (UniProt O75469); assay: Human pregnane X receptor (PXR) activation by small molecules, qHTS assay (AID 1346985); note: nearly all actives have a fitted effect of over 40% in size
Procedure, shortened: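 DPX-2 cells (HepG2 co-transfected with a PXR response element and a CYP3A4-promoter luciferase construct) were seeded at 2,000 per well, rested 5 hr at 37C, then exposed to DMSO-dissolved compounds for 24 hr. Activation was read as luciferase luminescence.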

| Structure (SMILES) | Potency [1] | Potency [2] | Potency [3] | Potency [4] | outcome [5] | Potency [6] | Potency [7] | max activation [8] [%] | Potency [9] | Potency [10] | Potency [11] | Potency [12] | Potency [13] | Potency [14] | Potency [15] | Potency [16] |
| --- | --- | --- | --- | --- | --- | --- | --- | --- | --- | --- | --- | --- | --- | --- | --- | --- |
| Oc1ccccc1C=NCc1ccccc1 | inactive | inactive | inactive | inactive | inactive | inactive | inactive | -0.218 | 14.1 µM (active) | inactive | inactive | inactive | – | – | – | – |
| O=C1CCCCC1C1CCCCC1 (stereo not given) | inactive | inactive | inactive | inactive | inactive | inactive | inactive | – | – | inactive | inactive | inactive | inactive | inactive | inactive | – |
| OCCN1CCN(CCO)CC1 | inactive | inactive | inactive | inactive | inactive | inactive | inactive | – | – | inactive | inactive | – | inactive | – | inactive | – |
| CCCCNCCCC | inactive | inactive | inactive | inactive | inactive | inactive | inactive | – | – | – | inactive | inactive | – | – | inactive | – |
| CCCNC(C)(C)COC(=O)c1ccccc1 | inactive | inactive | inactive | inactive | inactive | inactive | – | – | – | – | – | inactive | – | – | – | – |
| CCC1(C)NC(=O)NC1=O (stereo not given) | inactive | inactive | inactive | inactive | inactive | inactive | inactive | – | – | inactive | – | inactive | inactive | – | inactive | – |
| CC(=O)OC1C2(C)CCC(C2)C1(C)C (stereo not given) | inactive | inactive | inactive | inactive | inactive | inactive | inactive | – | – | inactive | inactive | inactive | inactive | – | inactive | – |
| CCCCC1CCC(=O)O1 (stereo not given) | inactive | inactive | inactive | inactive | inactive | inactive | inactive | – | – | inactive | inactive | – | inactive | – | inactive | – |
| COC(=O)/C=C(/C)N | inactive | inactive | inactive | inactive | inactive | inactive | inactive | – | – | inactive | inactive | – | inactive | – | inactive | – |
| O=C(CCCl)NCc1ccccc1 | inactive | inactive | inactive | inactive | inactive | inactive | inactive | – | – | inactive | inactive | inactive | inactive | – | inactive | – |
| C[C@]12CCC(=O)C=C1CC[C@@H]1[C@@H]2CC[C@@]2(C)[C@H]1CC[C@]2(O)C(=O)CO | inactive | inactive | inactive | inactive | inactive | – | inactive | 14.2 | inactive | 8.71 µM (active) | – | inactive | – | – | inactive | inactive |
| COC(=O)c1ccc(OC)cc1 | inactive | inactive | inactive | inactive | inactive | – | inactive | – | – | inactive | inactive | inactive | inactive | – | inactive | – |
| CN(C)Cc1ccccc1 | inactive | inactive | inactive | inactive | inactive | inactive | inactive | – | – | inactive | inactive | inactive | 18 µM (active) | – | inactive | – |
| CC(C)(CO)[C@@H](O)C(=O)NCCC(=O)O | inactive | inactive | inactive | inactive | inactive | inactive | inactive | – | – | inactive | – | – | inactive | – | inactive | – |
| CCCCCCCCc1ccc(S(=O)(=O)O)cc1 | inactive | inactive | inactive | inactive | inactive | inactive | inactive | – | – | inactive | – | inactive | inactive | inactive | inactive | – |
| CC(C)C(=O)OC/C=C/c1ccccc1 | inactive | inactive | inactive | inactive | inactive | inactive | inactive | – | – | 39.9 µM (active) | 35.6 µM (active) | – | inactive | – | inactive | – |
| CCCOCCC | inactive | inactive | inactive | inactive | inactive | inactive | inactive | – | – | inactive | – | inactive | inactive | – | inactive | – |
| CC(C)=CCCC(C)CCOC=O (stereo not given) | inactive | inactive | inactive | inactive | inactive | inactive | inactive | – | – | – | 71 µM (active) | inactive | inactive | – | 35.6 µM (active) | – |
| COC(=O)N[C@H](C(=O)N[C@@H](Cc1ccccc1)[C@@H](O)CN(Cc1ccc(-c2ccccn2)cc1)NC(=O)[C@@H](NC(=O)OC)C(C)(C)C)C(C)(C)C | inactive | inactive | inactive | inactive | inactive | inactive | – | – | – | 34.7 µM (active) | 15.5 µM (active) | inactive | inactive | inactive | – | – |
| CCCCCCC | inactive | inactive | inactive | inactive | inactive | inactive | inactive | – | – | – | inactive | inactive | inactive | inactive | inactive | – |
| CC(C)S | inactive | inactive | inactive | inactive | inactive | inactive | inactive | – | – | inactive | inactive | – | – | inactive | inactive | – |
| CCCCCCCCCC/C=C/C#N | inactive | inactive | inactive | inactive | inactive | inactive | inactive | – | – | inactive | inactive | – | inactive | – | inactive | – |
